Only some compounds are listed: those with a hit (about 19% of all), similar ones and a draw of the others.
TDP1 cell noCPT = qHTS for Inhibitors of human tyrosyl-DNA phosphodiesterase 1 (TDP1): qHTS in cells in absence of CPT | DT40 Tdp1-/- hTDP1 cells, no CPT, ATP luminescence, 48 h | Potency, µM (top dose mostly 46.2 µM), for the others: at the highest dose activity change, negative = growth inhibition, usual class: inhibitors | actives 15% (n = 420,000) | AID 686978, 2013; also: potency is read from the fitted curve at half-maximal effect; nearly all actives have a fitted effect of over 55% in size
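Compound effects on proliferation are scored in DT40 Tdp1-/-;hTDP1 cells in the absence of CPT. ATP levels (CellTiter-Glo luminescence) are recorded after a ≥48 hr, 37 °C incubation.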
DT40 TDP1 CPT = growth inhibition of DT40 Tdp1-/-;hTDP1 cells with camptothecin (screen for TDP1 inhibitors); chicken DT40 Tdp1-/-;hTDP1 cells + 20 nM CPT, ATP luminescence, 48 h; Potency, µM (highest dose often 46.2 µM), inactives show at the highest dose activity change, negative = growth inhibition, actives largely listed as inhibitors; AID 686979; actives 12% (n = 420,000); also: potency is read from the fitted curve at half-maximal effect; nearly all actives have a fitted effect of over 55% in size
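Chicken DT40 Tdp1-/- cells stably complemented with human TDP1 were seeded at 400 cells/well in medium containing 20 nM camptothecin, exposed to pin-transferred compounds, and grown at 37 °C for at least 48 hr. Viability was read as ATP luminescence.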
HT1080 IDH1KD tx = toxicity to HT-1080 IDH1 knockdown cells (counter line) | AID 686971 | HT-1080 IDH1 knockdown viability, ATP luminescence, 48 h | Potency, µM (titrated, usually from 46.1 µM), for inactives: at the top dose activity, negative = toxicity, hits mostly cytotoxic | actives 2% (n = 360,000);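 also: potency is read from the fitted curve at half-maximal effect; 0% = DMSO wells and -100% = cell-free medium wells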
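Assay cells: HT-1080 with IDH1 knockdown, 750 per well, RPMI/5% FBS. Exposure: 48 h at 37 °C following 2 h pre-incubation. Read: CellTiter-Glo luminescence; fitted concentration-response, curve class assigned.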
IL-1B inflam inh = blocks inflammasome-driven IL-1 beta release | THP-1 LPS/ATP IL-1B secretion, AlphaLISA, 16 h; stronger effect = lower value | activity change, % at 57.5 µM | actives 4.7% (n = 360,000); in the data active = activity change below about -50%; inconclusive = mostly about -30% to -49%
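THP-1 cells pretreated 1 hr with compounds (up to 57.5 uM final), then stimulated with LPS (250 ng/mL final) plus ATP (1.25 mM final); secreted IL-1B measured by AlphaLISA after 16 hr, decreased signal indicating inhibition.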
HT1080-NT tox = kills 2HG-producing HT-1080-NT fibrosarcoma cells; HT-1080-NT fibrosarcoma viability, CellTiter-Glo ATP luminescence, 48 h; Potency, µM (series often up to 46.1 µM), inactives show at the top dose activity, negative = less viability, actives largely listed as cytotoxic; actives 1.6% (n = 360,000); AID 686970;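 also: NT is the 2HG producing partner of a matched IDH1 knockdown line; potency is read from the fitted curve at half-maximal effect; 0% = DMSO-treated cells and -100% = media-only wells without cells; nearly all actives have a fitted effect of over 55% in size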
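Fibrosarcoma NT cells, 750 per well in 5% FBS RPMI, were exposed to compound for 48 hours. Viability: CellTiter-Glo luminescence.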
Starred values were filed as active, the others as inactive; ? = inconclusive; . = not tested or not shown; [ ] = another dose, or the depositor's remark. Unless noted, calls follow the shape of the dose curve; as a rule, active = well fitted curve in the direction sought with a large enough effect; inconclusive = small, poorly fitted or top-dose-only effect, or another doubt; inactive = no such curve, though single readings can be large; an effect the other way counts as inactive or inconclusive. Unless noted, % is scaled to controls: 0 for no effect and ±100 for the full control effect.

SMILES	TDP1 cell noCPT	DT40 TDP1 CPT	HT1080 IDH1KD tx	IL-1B inflam inh	HT1080-NT tox
O=C(C[n+]1cccc2cc(Cl)ccc21)c1ccc(I)cc1	11.2µM*	11.2µM*	.	.	.
Cc1ccc2nc3c(c(N)c2c1)CCN3c1ccccc1	18.4µM*	16.4µM*	-22.5%	-77.4*	-25.4%
N#C/C(=C\c1ccc(F)c(Br)c1)C(=O)NC1CC1	?	?	8.4%	-28.2	0.6%
CC1CC[C@]2(CO)CC[C@]3(C)C(=CCC4[C@@]5(C)CCC(O)C(C)(C)C5CC[C@@]43C)C2C1C (stereo partly drawn)	2.0%	6.6%	.	.	.
O=C(NC(=S)Nc1nc2c(s1)CCCC2)c1ccccc1	29.1µM*	?	-0.3%	0.0	1.0%
Cc1ccc(C)c(CN2C(=O)COc3ccccc32)c1	-29.9%	-13.6%	-1.0%	22.6	-12.3%
CCOC(=O)Nc1cccc(OCC(=O)Nc2ccc(OC)cc2OC)c1	9.2µM*	?	-10.1%	53.2	17.3%
CC(C)c1ccc(NC(=O)c2ccccc2NC(=O)C2CCCCC2C(=O)O)cc1 (stereo not drawn)	-19.8%	-7.0%	0.5%	-18.4	-2.2%
COc1cc(C(=O)NNC(=S)NC(=O)c2ccc3c(c2)OCO3)cc(OC)c1OC	?	20.6µM*	?	103.8	?
COc1cccc2[nH]c3c(N4CCc5ccccc5C4)ncnc3c12	20.6µM*	?	-13.2%	?	-11.6%
CC(C)CN(C(=O)CSc1nc2ccccc2o1)c1c(N)n(Cc2ccccc2)c(=O)[nH]c1=O	20.6µM*	18.4µM*	-5.6%	9.8	1.5%
COc1ccc(CNc2nc3ccccc3n2CCN2CCOCC2)cc1	20.6µM*	-21.1%	-5.2%	-10.0	-14.8%
CCN(c1ccccc1)S(=O)(=O)c1ccc(NCC2COc3ccccc3O2)nc1 (stereo not drawn)	?	25.9µM*	?	?	-27.8%
COc1ccc(/C=C/C(=O)NC2CCCCCCC2)cc1S(=O)(=O)N1CCOCC1	20.6µM*	20.6µM*	?	0.0	?
CN(Cc1ccc2c(c1)CN(C(=O)c1cccc(N(C)C)c1)CCO2)Cc1cc(C2CC2)n[nH]1	23.1µM*	0.8%[9.04 µM]	.	.	.
CCOc1ccc(S(=O)(=O)N2CCC(C(=O)NCc3ccncc3)CC2)cc1C	-10.3%	-9.7%	-9.8%	-3.2	-1.6%
CN(Cc1ccccn1)C(=O)C1CCC(=O)N(CCc2ccc(Cl)cc2)C1 (stereo not drawn)	10.8%	3.7%	5.0%	10.2	0.2%
O=C1CC(SCCO)C(=O)N1c1ccccc1 (stereo not drawn)	-11.9%	-6.7%	-17.5%	-2.5	1.5%[9.24 µM]
O=C(Nc1ccc2c(c1)OCCO2)c1ccccc1	-25.2%	-26.8%	-4.8%	-25.1	-7.1%
C=CCN(C(=O)CN1CCCCC1)c1nc(-c2ccccc2)cs1	?	?	?	-12.5	?
Cc1ccc(S(=O)(=O)Nc2ccc3[nH]c(=O)[nH]c3c2)c(C)c1	-19.7%	11.5%	-19.8%	-12.8	-14.1%
COC(=O)Oc1nsnc1N1CCOCC1	?	23.1µM*	0.0%	?	0.0%
C/C(Cl)=C/Cc1c(C)[nH]c2c(ccc3ccccc32)c1=O	23.1µM*	?	6.7%	-4.6	1.6%
CCSc1nnc(Nc2ccccc2)s1	-21.7%	-6.7%	17.6%	-0.6	14.1%
N=c1n(CCO)c2ccccc2n1CCOc1ccccc1	?	?	-1.2%	-8.8	-1.6%
SMILES	TDP1 cell noCPT	DT40 TDP1 CPT	HT1080 IDH1KD tx	IL-1B inflam inh	HT1080-NT tox
COC(=O)c1cc2ccsc2n1CC(=O)Nc1cc(Cl)ccc1OC	13µM*	7.31µM*	?	-5.5	7.94µM*
O=C(COC(=O)C1CCN(C(=O)c2ccc(Cl)cc2)CC1)Nc1ccccc1F	-1.0%	-4.3%	4.8%	-24.2	2.6%
Cc1ccc([C@@H]2CC=C(C(=O)O)CN2S(=O)(=O)c2ccc(C)cc2)cc1	0.3%	-2.1%	7.4%	53.6	3.2%
CCCCN1CCNC[C@H]1Cc1ccc(O)cc1	-11.6%	-18.8%	-5.7%	-1.1	-17.2%
CCOC(=O)c1c(N2C(=O)CC(Sc3ccccc3C(=O)O)C2=O)sc2c1CCCC2 (stereo not drawn)	14.6µM*	14.6µM*	-16.5%	-10.2	5.6%
CCOc1ccc(NC(=O)CSc2nc3c([nH]c4ccccc43)c(=O)n2C)cc1	-12.8%	-3.7%	-2.9%	13.6	-4.1%
CCOc1ccc(CCNS(=O)(=O)c2c(C)n[nH]c2C)cc1OCC	-18.0%	20.6µM*	11.1%	0.0	13.4%
COc1ccc(CNC(=O)C[C@H]2C[C@H](C(=O)N(C(C)C)C(C)C)[C@@]3(C)c4[nH]c5cc(CCC(=O)N(C)C)ccc5c4CCN3C2=O)cc1OC	?	-9.7%	1.8%	-11.3	-3.2%
CC(C)CCNC(=O)C(=O)Nc1ccc2c(c1)N(S(=O)(=O)c1cccs1)CCC2	3.66µM*	5.17µM*	2.59µM*	62.8	3.26µM*
O=C(Cc1ccccc1)NO	-6.7%	-13.8%	-0.6%	.	11.2%
COCc1cc(=O)[nH]c(Nc2nc(C)c3ccccc3n2)n1	16.4µM*	20.6µM*	?	-64.9*	?
O=C(Nc1ccc2c(c1)OCCO2)c1ccc(Br)s1	?	?	-0.9%	-76.5*	-5.2%
COc1ccc(COC(=O)CCNC(=O)c2ccc(Cl)cc2)cc1	2.6%	8.6%	2.9%	5.8	-2.2%
COc1cccc(CNC(=O)CCc2c(C)c3ccc(O)c(C)c3oc2=O)c1	-13.7%	3.8%	.	.	.
CN(C)Cc1ccccc1-c1cncnc1NCc1cccs1	-11.0%	1.0%	.	.	.
COc1cccc(CNC(=O)CN2C(=O)N(c3c(C)cccc3C)S(=O)(=O)c3ccccc32)c1OC	16.4µM*	16.4µM*	.	.	.
COc1ccc(S(=O)(=O)NCC(=O)N(CC(=O)NCC2CCCO2)c2c(C)cccc2C)cc1 (stereo not drawn)	-18.8%	-3.8%	-0.8%	-10.9	-0.9%
COc1ccc(NC(=O)CCc2nc3c(C)nn(-c4ccc(C)cc4)c3n(C)c2=O)c(OC)c1	-19.3%	-4.9%	.	.	.
O=C(CCl)Nc1cccc2ncccc12	9.2µM*	8.2µM*	?	-99.3*	?

Bioassay records (PubChem)
